Screens from PubChem BioAssay.
SMARCA2 act: increases SMARCA2 function in MMTV reporter cells; hit rate 1% among 370,000; MG213 cells, MMTV-luciferase reporter, dexamethasone, overnight; activation, % at 9.1 µM; in the data active means activation above about 7.8%;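 further: 0% = vehicle wells and 100% = reference activator wells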
ssDAF-12 act: activates DAF-12 receptor from parasite S. stercoralis. HEK293 ssDAF-12/GRIP1 lit1-tk-luc reporter, luminescence; % of 3 µM dafachronic acid response. AID 652126. activation, % at 6.8 µM. hit rate 1% among 370,000;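 active means activation above the mean over all tested compounds plus 3 SD, cut at about 0.9% in these data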;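 further: 0% = DMSO-only wells and 100% = 3 µM delta7-dafachronic acid wells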
DAX1 inh-1: inhibits human nuclear receptor DAX1. P51843. HEK293 Gal4-DAX1 luciferase reporter, luminescence. inhibition, % at 6.75 µM. hit rate 0.99% among 340,000. AID 504766;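 active means inhibition above the mean over all tested compounds plus 3 SD, cut at about 4.2% in these data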;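 further: 0% = DAX1-transfected cells with DMSO and 100% = empty-vector control cells with DMSO; inhibition shows as a rise in luminescence from relieved DAX1 repression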
Target sequence (P51843 207-470 limits assumed): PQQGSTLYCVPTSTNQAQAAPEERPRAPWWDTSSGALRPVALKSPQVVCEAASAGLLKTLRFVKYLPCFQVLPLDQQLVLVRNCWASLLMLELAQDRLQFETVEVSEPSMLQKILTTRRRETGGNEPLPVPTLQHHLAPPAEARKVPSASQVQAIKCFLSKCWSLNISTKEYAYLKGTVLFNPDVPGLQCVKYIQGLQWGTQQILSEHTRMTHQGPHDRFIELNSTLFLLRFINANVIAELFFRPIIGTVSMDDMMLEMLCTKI
hgDAF12 agonist: hgDAF-12 agonism, primary luciferase screen | HEK293 GAL4-hgDAF12 UAS-luciferase reporter, agonist luminescence; normalized to butyrate control | activation, % at 6.8 µM | hit rate 1.8% among 370,000 | AID 687014;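 active means activation above a cutoff set at the mean of all screened compounds plus 3 SD, cut at about 10% in these data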;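 further: 0% = DMSO wells and 100% = sodium butyrate wells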
DAX1 inh-2: inhibitors of DAX1 repression of SF-1 activated StAR promoter; HEK293T StAR-luciferase reporter, SF-1/DAX-1 repression relief; inhibition, % at 6.8 µM; hit rate 1.1% among 370,000;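 active means inhibition above the mean over all tested compounds plus 3 SD, cut at about 3.6% in these data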;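 further: 0% = DAX-1 cells with DMSO and 100% = cells lacking DAX-1 with DMSO; higher inhibition means more luminescence from relief of DAX-1 repression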
hcDAF12 agonist: activates DAF-12 receptor from parasite H. contortus | activation, % at 6.8 µM | hit rate 1.4% among 370,000 | HEK293 hcDAF-12 lit1-tk-luc reporter, luminescence; 0% DMSO, 100% Δ7-dafachronic acid;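 active means activation above the mean of all tested compounds plus 3 SD, cut at about 5.5% in these data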;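 further: 100% = response to 3 µM Δ7-dafachronic acid high control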
DAX1 inh confirm: NR0B1 (human) inhibition, confirmation; shares compounds with DAX1 inh-2; HEK293T StAR-promoter luciferase reporter, SF-1/DAX-1 repression; inhibition, % at 6.8 µM; hit rate 87% among 2,400; AID 652134;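 active means inhibition above the average of every tested compound plus 3 SD, cut at about 3.8% in these data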;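 further: 0% = DAX-1 cells with DMSO and 100% = no DAX-1 control cells with DMSO; active compounds raise luminescence by relieving repression of the StAR reporter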
SF1 mutant ctr: nonselective inhibitor or artifact in SF-1 mutant DAX1 counter-screen; shares compounds with DAX1 inh-2; inhibition, % at 6.8 µM; HEK293 StAR-luciferase, SF-1 AF2 mutant, luminescence; hit rate 78% among 2,400;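 active means inhibition above the mean of all tested compounds plus 3 SD, cut at about 3% in these data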;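 further: 0% = DAX-1 transfected cells with DMSO and 100% = cells without DAX-1 with DMSO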
SMARCA2 act conf: SMARCA2 activation, confirmation screen | MG213 cells, MMTV-luciferase with dexamethasone, luminescence, overnight; MG213 cells expressing E1A, Rb sequestered; DMSO wells 0%, reference activator 100% | activation, % at 9.1 µM | AID 652260 | shares compounds with SMARCA2 act | hit rate 30% among 3,500;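 active means activation above its plate's cutoff, the mean activation of tested wells plus 3 SD, cut at about 7.9% in these data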
GAL4-VP16 Luc: activates GAL4-VP16 luciferase, flagging SMARCA2 activator hits. shares compounds with SMARCA2 act. HEK293 GAL4-VP16 pG5luc reporter, luciferase luminescence; scaled: DMSO wells 0%, SAHA wells 100%. activation, % at 9.1 µM. hit rate 41% among 3,500. AID 686939;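 active means activation above the solvent-only control well mean plus 3 SD, averaged across control plates, cut at about 5.2% in these data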
LXRb hcDAF ctr: activates human LXR-beta, counter-screen for hcDAF-12 agonists; HEK293 Gal4-LXR tk-luc reporter, luminescence, 24 h; normalized: DMSO 0%, positive control 100%; 3,400 tested, under 10 active; activation, % at 6.8 µM; shares compounds with hcDAF12 agonist;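 active means mean percent activation of the reporter above a cutoff set as the average over tested compounds plus their standard deviation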
hcDAF12 conf: hcDAF-12 agonism, confirmation assay; shares compounds with hcDAF12 agonist; HEK293 hcDAF-12 lit1-tk-luc reporter, luminescence; % of Δ7-dafachronic acid response; activation, % at 6.8 µM; hit rate 61% among 3,400; AID 743032;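 active means mean activation across triplicate tests above the threshold derived from the earlier primary screen, cut at about 5.5% in these data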;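 further: 0% = DMSO only wells and 100% = 3 µM Δ7-dafachronic acid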
Active calls of the source: *; / = not tested or not shown. The list is not random: actives were taken first. Their share in the collection is about 4.8%.

SMILES	SMARCA2 act	ssDAF-12 act	DAX1 inh-1	hgDAF12 agonist	DAX1 inh-2	hcDAF12 agonist	DAX1 inh confirm	SF1 mutant ctr	LXRb hcDAF ctr	hcDAF12 conf	others
COc1ccc(C(=O)N/N=C/c2ccccn2)cc1OC	3	-1	1	1	0	-1	/	/	/	/
COc1ccc(N2CC(C(=O)N[C@@H](C)C(=O)NC3CCCC3)CC2=O)cc1 (some centres not stated)	-3	0	0	-1	0	2	/	/	/	/
Cc1ccc(S(=O)(=O)Nc2ccccc2OC(C(=O)OC(C)(C)C)C(=O)OC(C)(C)C)cc1	-4	-1	/	0	-1	-3	/	/	/	/
O=C(N/N=C/c1ccccc1Cl)c1n[nH]c2c1CCCC2	5	1	-1	16*	5.1*	6.6*	1	-2	1	4
Cc1ccsc1C(=O)N/N=C/c1ccc2c(c1)OCO2	3	1	0	15*	7.7*	9.1*	15*	9.4*	2	6.6*
Cc1cc(C)nc(Nc2nc(-c3ccccc3)cs2)n1	4	5.0*	-2	18*	4.5*	22*	20*	8.4*	3	37*
COc1cccc(-c2nnc(-c3ccc(C(F)(F)F)cc3)o2)c1	1	0	2	2	1	0	/	/	/	/
Cc1ccc(/C=N/Nc2ccc(Cl)c(C(=O)O)c2)s1	2	4.1*	-2	22*	6.7*	19*	12*	9.1*	2	12*
CCC(=O)c1ccc(/C=C/c2nc3ccccc3n2C)o1	2	1.4*	0	25*	4.7*	6.9*	8.8*	5.4*	1	6.7*
N#Cc1ccc(/C=C(\C(=O)C(=O)O)c2ccc3ccccc3n2)cc1	6	1.2*	6.0*	15*	6.8*	10*	8.2*	4.4*	1	8.9*
CCSc1ncnc2c1oc1ccccc12	-3	-1	1	-1	0	-2	/	/	/	/
O=C(Nc1cccc(-c2ccc(N3CCOCC3)nn2)c1)c1ccccc1Cl	11*	0	0	6	5.2*	1	5.2*	5.0*	/	/	SMARCA2 act conf=14*;GAL4-VP16 Luc=10*
O=C(COc1ccc([N+](=O)[O-])cc1)N1CCN(c2nnc(-c3ccccc3)c3ccccc23)CC1	3	-1	1	0	-1	0	/	/	/	/
c1ccc(-c2noc(-c3cccc4ccccc34)n2)nc1	7	3.0*	-1	13*	5.5*	18*	12*	4.6*	2	20*
COc1ccc(C(=O)NC(=S)N2CCNC(=O)C2)cc1Br	0	-1	3	0	0	2	/	/	/	/
Cc1ccc(-c2noc(-c3ccccc3Br)n2)cc1	5	2.9*	4.2*	14*	5.5*	16*	16*	7.8*	2	21*
Cc1ccnc(NC(=O)Cc2ccc(-c3ccccc3)cc2)c1	42*	1.3*	3	34*	15*	9.9*	21*	1	2	9.6*	SMARCA2 act conf=37*;GAL4-VP16 Luc=9.1*
Cc1nn(-c2ccccc2)c2sc(C(=O)NNC(=O)COc3cccc4ccccc34)cc12	-1	-1	1	-1	0	0	/	/	/	/
NS(=O)(=O)c1cccc(NC(=O)c2cc3ccccc3o2)c1	5	-1	1	5	3	-1	/	/	/	/
COC(=O)c1cc(N=Nc2c(C)[nH]c3ccccc23)cc(C(=O)OC)c1	-1	-1	1	3	0	0	/	/	/	/
Cc1cccc(OCCn2c(=O)n(C)c3ccccc32)c1	8.9*	-1	3	13*	5.8*	3	7.2*	4.3*	/	/	SMARCA2 act conf=19*;GAL4-VP16 Luc=12*
O=C1C(=C2CCc3ccccc32)Cc2ccccc21	6	2.3*	/	21*	7.1*	15*	16*	9.0*	2	21*
CCc1cccc2c(C(=O)CN3C(=O)NC4(CCCCCC4)C3=O)c[nH]c12	11*	-2	-1	-8	13*	-1	10*	-5	/	/	SMARCA2 act conf=13*;GAL4-VP16 Luc=1
O=C(Nc1cccc(Cl)c1)OC1CCCCc2cccnc21 (configuration not stated)	-4	-1	-1	0	0	-1	/	/	/	/
O=S(=O)(/N=C(/Nc1nc2ccccc2s1)c1ccccc1)c1ccccc1	3	1.5*	0	12*	14*	8.9*	5.0*	4.2*	1	3
SMILES	SMARCA2 act	ssDAF-12 act	DAX1 inh-1	hgDAF12 agonist	DAX1 inh-2	hcDAF12 agonist	DAX1 inh confirm	SF1 mutant ctr	LXRb hcDAF ctr	hcDAF12 conf	others
CC1CCC(NC(=O)C(=O)Nc2ccc3c(c2)OCO3)CC1 (configuration not stated)	5	0	2	5	7.8*	7.0*	8.9*	8.8*	1	5.7*
Cc1cc(N/C=C/C(=O)c2cccs2)ccc1F	4	2.1*	6.5*	24*	5.2*	10*	17*	9.5*	2	16*
CC(C)NC1CCC(Nc2ccnc3cc(Cl)ccc23)CC1 (configuration not stated)	3	-1	-1	-1	0	-2	/	/	/	/
C/C(=N\NC(=O)c1ccccc1O)c1ccc(NC(=O)c2ccccc2)cc1	5	0	0	12*	6.0*	7.4*	3	2	0	2
O=C(N/N=C/C(Cl)=C/c1ccccc1)c1ccccc1F	6	0	2	9	1	1	/	/	/	/
Cc1ccc(C(=O)Oc2oc(-c3ccco3)nc2C=Nc2ccc(Cl)cc2)cc1	8.0*	1	0	9	4.6*	8.3*	7.9*	4.7*	1	3	SMARCA2 act conf=2;GAL4-VP16 Luc=20*
CCOC(=O)C1CCCN(C(=O)CCc2nnc(-c3ccc(C(C)=O)s3)o2)C1 (configuration not stated)	2	0	4	13*	5.5*	6.8*	5.8*	5.9*	1	6.1*
COc1ccc(C(=O)NC(=S)N2CCCc3ccccc32)cc1OC	-4	-1	0	-4	0	0	/	/	/	/
COc1ccccc1N1CCN(C(=O)/C=C/c2ccco2)CC1	0	0	2	2	0	-2	/	/	/	/
